Screening results: PubChem BioAssay, National Center for Advancing Translational Sciences (NCATS)
An excerpt weighted towards active compounds, which were near 5.2% of everything screened.
Tau fibril FP: blocks human tau fibril formation measured by polarization. 280,000 compounds, 0.39% hits. P10636. AID 1468. K18 P301L tau heparin fibrillization, Alexa594 FP, 6 h. Potency, µM (series often up to 57.7 µM), inactives show at the highest dose activity, negative = inhibition, actives largely listed as inhibitors; further: potency means the concentration at half of the fitted maximal effect; nearly all actives have a fitted effect of over 55% in size
Target sequence (P10636 561-689 P618L limits assumed): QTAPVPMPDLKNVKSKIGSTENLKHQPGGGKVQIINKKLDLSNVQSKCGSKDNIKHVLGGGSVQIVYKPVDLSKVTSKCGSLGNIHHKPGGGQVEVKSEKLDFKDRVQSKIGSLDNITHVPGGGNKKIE
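Steps: dispense K18 P301L tau (15 uM plus 0.24 uM Alexa 594 tracer, final) in pH 7 sodium acetate; add compound; add heparin (20 uM final); incubate 6 hr, 37 C; add ThT (30 uM final); after 1 hr ambient, read FP.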
Sfp inh: blocks B. subtilis Sfp PPTase activity. Q9F4F7. Biochemical Sfp PPTase activity, qHTS. Potency, µM, inactives show largest response in the series, negative = inhibition, most hits filed as inhibitors. 310,000 compounds, 3.5% hits. AID 1490;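 further: the enzyme is Sfp with the accession as filed and its product quenches rhodamine fluorescence; potency means the concentration at half of the fitted maximal effect; 0% = enzyme reaction without inhibitor and -100% = no enzyme wells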
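Sfp 15 nM + cpd, 15 min RT; start w/ rhodamine-CoA 5 uM, BHQ-2-YbbR 12.5 uM (final); 50 mM Hepes pH 7.6, 10 mM MgCl2, 0.01% NP-40, 0.01% BSA; read 525/598 nm at 0 and 30 min.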
Tau fluor cs: counter-screen for tau fibril formation inhibitors; Potency, µM (doses to about 57.7 µM), for the others: at the top dose activity change, negative = decrease; 280,000 compounds, 0.93% hits; tau K18 P301L Alexa594 fluorescence, heparin fibrillization; further: potency means the concentration at half of the fitted maximal effect; nearly all actives have a fitted effect of over 55% in size
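Human K18 P301L tau (15 uM unlabeled plus 0.24 uM Alexa 594-labeled, final) in 100 mM sodium acetate pH 7 was mixed with compound and 20 uM heparin and incubated 6 hr at 37 C.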
Tau ThT inhib: tau fibrillization inhibition (ThT binding). recombinant tau K18 P301L, heparin-induced fibrillization, ThT fluorescence. 270,000 compounds, 2.1% hits. Potency, µM (series often up to 57.4 µM), inactives show at the highest dose activity, negative = inhibition, actives largely listed as inhibitors. P10636. AID 1460; further: potency means the concentration at half of the fitted maximal effect; nearly all actives have a fitted effect of over 55% in size
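Fibril formation assay: tau K18 P301L at 15 uM with trace Alexa 594 label, heparin inducer 20 uM, pH 7 sodium acetate buffer, 37 C for 6 hr; endpoint ThT signal.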
FBPA coupling cs: inhibits coupling enzyme system, counter-screen for aldolase hits; 290,000 compounds, 0.67% hits; activity change, negative = inhibition, % at 58.2 µM, hits read low; AID 2472; coupling enzyme system counterscreen, AmpLite Red fluorescence; in the data active means activity change below about -30%
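Fluorescence at 525 nm excitation and 598 nm emission measured inhibition of the coupled detection system without aldolase. Compounds (at 57.5 uM final) were preincubated 10 min at room temperature with coupling enzyme reagent before a 20 min substrate/AmpLite Red step.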
* hit, by the source's call; ? = inconclusive; nt = not tested or not shown; [ ] = dose if it differs, or a comment. Unless noted, the call rests on the fitted dose curve; in most records, active means well fitted curve in the direction sought with a large enough effect; inconclusive means small, poorly fitted or top-dose-only effect, or another doubt; inactive means no such curve, though single readings can be large; an effect the other way counts as inactive or inconclusive. Unless noted, on the % scale 0 is the no-effect control and ±100 the full control effect.

SMILES	Tau fibril FP	Sfp inh	Tau fluor cs	Tau ThT inhib	FBPA coupling cs
COc1ccc(C2CC(=O)C(C(c3ccc(O)cc3)C3C(=O)CC(c4ccc(OC)cc4)CC3=O)C(=O)C2)cc1 (stereo not drawn)	1%	35µM*	-25%	?	15
Cc1ccc(C2C3=C(CCCC3=O)Nc3[nH]c(=S)[nH]c(=O)c32)cc1 (stereo not drawn)	-3%	7.9µM*	-4%	-11%	0
COc1cccc(C(=O)NC(=S)Nc2nnn(C)n2)c1	-3%	50µM*	9%	1%	-4
COc1cccc(C(=O)N(Cc2cccnc2)c2nc3c(OC)ccc(C)c3s2)c1OC	-4%	nt	-27%	?	nt
O=[N+]([O-])c1ccc(CN2CCN(c3nc4ccccc4s3)CC2)cc1	nt	-2%	nt	nt	3
CCc1nnc(NC(=O)CN2C(=O)/C(=C/c3cc(OC)c(OC)c(OC)c3)SC2=S)s1	?	50µM*	?	7.9µM*	9
COc1ccc(NS(=O)(=O)c2ccc3nc(-c4ccccc4)[nH]c3c2)cc1	?	nt	?	6%	nt
COc1cccc(N2CCN(C(=O)c3cnc4c(-c5ccc(F)cc5)c(C)nn4c3C)CC2)c1	3%	nt	-13%	?	nt
CCN(CC)S(=O)(=O)c1cccc(-c2n[nH]c(=S)n2/N=C/c2ccc(OC)cc2)c1	3%	79µM*	?	-11%	0
Cc1cccc(CC(Cc2nc3ccccc3[nH]2)c2nc3ccccc3[nH]2)c1 (stereo not drawn)	-16%	40µM*	?	-12%	-3
O=C(COc1ccc(Cl)cc1)Nc1cnn(Cc2c(Cl)cccc2Cl)c1	-14%	-6%	-20%	-5%	3
Nc1cccc2cnccc12	-5%	8%	-8%	-13%	-38*
CN(C)C(=O)/N=N/C(=O)N(C)C	14µM*	nt	-19%	7.9µM*	nt
Nc1c(S(=O)(=O)c2cccc(Cl)c2)c2nc3ccccc3nc2n1/N=C/c1ccc(O)c(O)c1	?	3%	5.6µM*[quencher]	?	-5
COc1ccc2c(c1)NC(c1ccc(OCC(C)C)cc1)=NC(c1ccncc1)=N2	10%	nt	?	?	nt
COc1cc([N+](=O)[O-])ccc1-c1ccc(C(=O)Nc2ccc(NC(C)=O)cc2)o1	-6%	10µM*	?	5µM*	-5
Cc1cc(NC(=O)N2CCC(CN3CCCCCC3)CC2)ccc1Br	-11%	nt	-6%	?	nt
CCn1c2ccccc2c2nnc(NN)nc21	?	-12%	-11%	14µM*	-8
O=C(NCCCCN1CCN(c2cccc(Cl)c2Cl)CC1)c1ccc2c(c1)Cc1ccccc1-2	nt	-1%	nt	nt	2
CCn1c(C(=O)N2CCCC(C(=O)NCCCOC)C2)cc2sccc21 (stereo not drawn)	0%	nt	-1%	3%	nt
COc1cc(OC)c(-c2cc(C(=O)NCc3ccc(F)cc3)c3c(-c4ccccc4)[nH]nc3n2)cc1OC	4%	nt	?	?	nt
CC(=O)OCCn1c2nc(=O)[nH]c(=O)c-2nc2cc(C)c(C)cc21	-12%	7%	-8%	?	-19
CN1CCN(S(=O)(=O)c2ccc(NC(=O)Nc3cccc(Cl)c3)cc2)CC1	18µM*	-26%	?	?	-1
CC(C)(C)OC(=O)N/N=C/c1cccn1-c1ccc([N+](=O)[O-])cc1	5%	10%	-21%	-16%	1
COc1ccc(-c2c(C)nn3c(-c4ccccc4)cc(-c4ccccc4)nc23)cc1	8%	nt	-27%	-12%	nt
SMILES	Tau fibril FP	Sfp inh	Tau fluor cs	Tau ThT inhib	FBPA coupling cs
CCOC(=O)/C(C)=N/Nc1nc(-c2ccc(NC(C)=O)cc2)cs1	?	28µM*	?	nt	-6
S=c1[nH]nc(-c2ccccc2Cl)n1/N=C/C=C/c1ccco1	7%	56µM*	-15%	?	5
c1ccc(-c2ccc(N3CC4(CCNCC4)C3)cc2)cc1	nt	?	nt	nt	3
CCOc1ccc(NC(=O)CC2C(=O)N(c3ccc(C)cc3)C(=O)N2Cc2ccc(OC)cc2)cc1 (stereo not drawn)	0%	nt	-3%	1%	nt
CC(=O)N1CCn2c3c(c4cc(C)ccc42)CCCC31 (stereo not drawn)	10%	-6%	-19%	-18%	2
O=C(/C(=C/O)N=Nc1ccccc1)c1ccco1	6%	-3%	-13%	20µM*	3
CC(=O)Nc1ccccc1O	4%	13%	-8%	-12%	3
COc1cc(C(=O)Nc2ccccc2-c2nc(-c3ccccc3)no2)cc(OC)c1OC	-18%	nt	-10%	?	nt
FC(F)(F)c1ccc(C2[C@H]3CN(Cc4cccnc4)[C@H](c4ccccc4)C34CC2(c2cccnc2)C4)cc1 (stereo partly drawn)	2%	35µM*	-1%	1%	-1
CC(C)(C)c1ccc(-c2nc3[nH]c(=O)cc(NC(=O)c4ccco4)n3n2)cc1	nt	40µM*	nt	nt	nt
c1ccc2oc(C3=NNC(=NC4CC4)SC3)cc2c1	-7%	-40%	-23%	14µM*	1
Cc1ccc(-n2nc(C)c3c(C(=O)NCc4ccccc4)cc(C4CC4)nc32)cc1	-5%	nt	-30%	-13%	nt
O=C1CCN(CCc2ccccc2)CCN1C(CSc1ccc(Br)cc1)c1ccccc1 (stereo not drawn)	nt	14%	nt	nt	6
COc1cc(/C=N\NC(=O)C2COc3ccccc3O2)cc(OC)c1O (stereo not drawn)	6%	7%	-11%	?	4
CC(C)(C)c1ccc(C(=O)N/N=C/c2ccccn2)cc1	nt	-14%	nt	nt	-8
COc1ccc(C(=O)COC(=O)c2ccccc2NS(=O)(=O)c2ccc(O)c([N+](=O)[O-])c2)cc1	10%	8%	-30%	16µM*	11
O=C(Nc1n[nH]c(=S)s1)c1ccco1	nt	56µM*	nt	nt	0
CN1CC=C2C(C#N)=C(N)C(C#N)(C#N)[C@H](c3cccc(Cl)c3)C2C1 (stereo partly drawn)	?	1%	-27%	20µM*	-36*
CN(Cc1ccco1)c1ncncc1-c1ccc2c(c1)OCO2	nt	?	nt	nt	0
O=C(Nc1ccccn1)c1cccs1	-4%	-3%	1%	11%	-3
O=C(COc1ccc2ccccc2c1)Nc1cccc(C(=O)Nc2ccccc2C(=O)O)c1	7%	7%	-9%	12%	7
